From PubChem BioAssay (NCATS) come the findings set out here.

The structures appear in SMILES notation. Inconclusive results are not listed. The source made the active and inactive calls. Calls come from the whole dose curve; as a rule, active = well fitted inhibition curve with a large enough effect; inconclusive = small, poorly fitted or top-dose-only effect; inactive = no such curve, though single readings can be large or run the other way.

The test concerns the target Retinaldehyde dehydrogenase 3 (Homo sapiens) (UniProt P47895). As to the kind of experiment: qHTS for Inhibitors of the Aldehyde Dehydrogenase Family (ALDH1A3) Primary screen (AID 2061315).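 Note: plate controls were DMSO vehicle for no effect and reference inhibitor for full effect.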 The note with it: ALDH inhibition qHTS; series mostly up to 56 µM; activity change, negative = inhibition: at the top concentration.
As to `CC[C@H]1OC(=O)[C@H](C)[C@@H](O[C@H]2C[C@@](C)(OC)[C@@H](O)[C@H](C)O2)[C@H](C)[C@@H](O[C@@H]2O[C@H](C)C[C@H](N(C)C)[C@H]2O)[C@@](C)(O)C[C@@H](C)[C@@H]2N[C@@H](COCCOC)OC([C@H]2C)[C@]1(C)O`, the “activity change, negative = inhibition” value is 10.4% (inactive).

For `Cc1cc(NC(=O)NCCN2CCC(O)(Cc3ccccc3)CC2)c2ccccc2n1`, the “activity change, negative = inhibition” value is 8.91% (inactive).

For `CCCC(C(=O)O)c1c(C)nc2ccc(Cl)cc2c1-c1ccccc1` (stereo not given), the “activity change, negative = inhibition” value is -0.351% (inactive).

In the case of `CCc1c(CC(N)=O)c2cc(OCCCP(=O)(O)O)ccc2n1Cc1ccccc1`, the “activity change, negative = inhibition” value was 3.53% (inactive).

Consider `COC(=O)C(Cc1ccc(OCCn2c(=O)sc3cc(C(=O)c4ccccc4)ccc32)cc1)C(=O)OC`, for which the “activity change, negative = inhibition” value was -2.51% (inactive).

As for `CC(C)c1nnc(-c2ccc(-c3ccccc3)nc2)n1-c1cccc2nonc12`, the “activity change, negative = inhibition” value was -0.941% (inactive).

Turning to `O=C(O)[C@@H]1C[C@H]2C[C@@H](CCc3nn[nH]n3)CC[C@H]2CN1`, the “activity change, negative = inhibition” value was -11.8% (inactive).

As to `COc1ccc(CCN(C)CCCOc2nsc(-c3ccccc3)n2)cc1OC`, the “activity change, negative = inhibition” value is -8.86% (inactive).

In the case of `CNC(=O)O[C@H]1COc2ccc(N3CCN(C4COC4)CC3)cc2[C@@H]1NC(=O)c1ccc(F)cc1`, the “activity change, negative = inhibition” value is 15.8% (inactive).

On to `O=C(Nc1ccccc1)N1CCN(c2nc(-c3ccccc3)ns2)CC1`, for which the “activity change, negative = inhibition” value is 6.5% (inactive).

`O=C1CC2(CCCC2)[C@H](O)C(=O)N1CCCCN1CCN(c2ncccn2)CC1`: the “activity change, negative = inhibition” value is -9.29% (inactive).

As for `O=C(Nc1ccccc1)N1CCC(Cc2cnc3ccccc3c2)CC1`, the “activity change, negative = inhibition” value was 12.6% (inactive).

Consider `CN(C)C(=O)C(O)C(Cc1ccccc1)NC(=O)c1cc2cc(Cl)ccc2[nH]1` (stereo not given), for which the “activity change, negative = inhibition” value is 8.73% (inactive).

For the compound `CCOC(CN1CCN(CC(C)C(=O)c2ccccc2)CC1)c1ccccc1` (stereo not given), the “activity change, negative = inhibition” value is -16.9% (inactive).

For `CC(C)Nc1nc(Nc2ccccc2)nc(-c2ccccc2)n1`, the “activity change, negative = inhibition” value was -8.39% (inactive).
